Hits are enriched below; roughly 8% of the tested compounds scored in any of these assays.
HCMV antiviral = blocks human cytomegalovirus replication | HFF cells, HCMV-luciferase reporter, 72 h; stronger effect = lower value | activity change, negative = inhibition, % at 57.5 µM | hit rate 4.5% among 410,000 | AID 1259415; in the data active = activity change below about -60%; inconclusive = no clear call, values can overlap the other calls; inactive = above about -39%; note: % is set by controls: 0 for no effect and ±100 for the full control effect
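Compounds were evaluated in HFFs infected with an HCMV luciferase reporter virus (MOI 1 PFU/cell). Luciferase in lysates collected 72 h post infection served as the replication measure.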
MARV entry inh = Marburg virus entry inhibition | Marburg virus pseudotyped entry inhibition, cell reporter | Potency, µM (titrated, usually from 37.8 µM), for the others: at the highest dose activity change, negative = inhibition, usual class: inhibitors | hit rate 1.8% among 300,000; calls by dose curve; tested in HEK293 cells; note: potency is the fitted concentration of half-maximal effect; % is set by controls: 0 for no effect and ±100 for the full control effect
HCV inhibitor = HCV inhibition. Potency, µM (series often up to 41.8 µM), for inactives: at the top dose activity change, negative = inhibition, actives largely listed as inhibitors. hit rate 3.4% among 340,000. Huh7.5.1 HCVcc-Cre infection, luciferase reporter, 44 h; active = well fitted inhibition curve with a large enough effect; inconclusive = small, poorly fitted or top-dose-only effect, or another doubt; inactive = no such curve, though single readings can be large or run the other way; note: potency is the fitted concentration of half-maximal effect; % is set by controls: 0 for no effect and ±100 for the full control effect
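Infectious HCV cell culture screen: compound-treated cells (1,000/well, pre-plated 4 h) are infected with HCVcc-Cre at roughly 0.5 moi and grown 44 h. Infection is quantified by luciferase signal after 15 min substrate incubation at room temperature.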
Lassa entry inh = inhibitors of Lassa virus binding or cell entry; hit rate 1.2% among 300,000; Lassa virus pseudotype entry inhibition, cell reporter; AID 540256; Potency, µM (titrated, usually from 37.9 µM), for the others: at the highest dose activity change, negative = inhibition, actives largely listed as inhibitors; calls by dose curve; tested in HEK293 cells; note: potency is the fitted concentration of half-maximal effect; % is set by controls: 0 for no effect and ±100 for the full control effect; nearly all actives have a fitted effect of over 50% in size
SARS PLpro yeast = inhibitors of SARS-CoV papain-like protease in yeast; hit rate 0.19% among 330,000; AID 485353; S. cerevisiae expressing SARS-CoV PLpro, growth rescue; Potency, µM (series often up to 32.9 µM), without a hit: at the highest dose activity, positive = growth rescue, actives largely listed as activators; calls by dose curve; note: potency is the fitted concentration of half-maximal effect; 0% is about no effect; nearly all actives have a fitted effect of over 55% in size
FMDV inh = blocks foot and mouth disease virus. FMDV antiviral cell-based qHTS. hit rate 1.2% among 410,000. AID 1159524. Potency, µM (series often up to 57.9 µM), for inactives: top-dose activity change, negative = inhibition, actives largely listed as inhibitors; calls by dose curve; tested in HEK293T cells; note: read-out not given here; potency is the fitted concentration of half-maximal effect; % is set by controls: 0 for no effect and ±100 for the full control effect; nearly all actives have a fitted effect of over 45% in size
Numbers without * were called inactive; [ ] = dose if it differs, or a comment.

Results for Cc1cn2c(nc1=O)OC1C(O)C(COC(=O)c3ccccc3)OC12 (stereo not given) ?
HCMV antiviral: -2; MARV entry inh: 9%; HCV inhibitor: -2%; Lassa entry inh: 20%; SARS PLpro yeast: 2%

Results for COc1ccc(C(=O)OC(C)C(=O)NC2CCCCC2C)cc1S(=O)(=O)N1CCOCC1 (stereo not given) ?
HCMV antiviral: -98*; MARV entry inh: -13%; HCV inhibitor: 9%; Lassa entry inh: 12%; SARS PLpro yeast: 2%; FMDV inh: -7%

What do the screens show for `CN(C)C(=S)Nc1nc2ccccc2s1`?
HCMV antiviral: -4; HCV inhibitor: 14µM*; SARS PLpro yeast: -3%; FMDV inh: 34%

How did COc1cccc(C(=O)Nc2ccc(N3CCN(C(=O)c4cccs4)CC3)cc2)c1 do in these assays?
HCMV antiviral: -25; MARV entry inh: inconclusive; HCV inhibitor: inconclusive; Lassa entry inh: inconclusive; SARS PLpro yeast: 0%; FMDV inh: 32µM*

Results for FC(F)(F)c1cnc(N2CCN(C(=S)NCc3ccccc3)CC2)c(Cl)c1 ?
HCMV antiviral: -24; MARV entry inh: 13µM*; HCV inhibitor: -27%; Lassa entry inh: inconclusive; SARS PLpro yeast: -2%; FMDV inh: -17%

Results for CCC(Sc1nc(C)cc(C)n1)C(=O)NC1=NN=C(c2ccc(C)cc2)CS1 (stereo not given) ?
HCMV antiviral: -106*; MARV entry inh: inconclusive; HCV inhibitor: inconclusive; Lassa entry inh: inconclusive; SARS PLpro yeast: -10%; FMDV inh: -14%

What do the screens show for `CN1CCN(Cc2ccc(Sc3ccc(Cl)cc3)c([N+](=O)[O-])c2)CC1`?
HCMV antiviral: -71*; MARV entry inh: inconclusive; HCV inhibitor: inconclusive; Lassa entry inh: -8%; SARS PLpro yeast: 0%; FMDV inh: -26%

What do the screens show for `CCOc1ccc(N(CC(=O)NC(C(C)C)C(C)C)S(=O)(=O)c2ccc(OC)c(OC)c2)cc1`?
HCMV antiviral: -12; HCV inhibitor: 10µM*; SARS PLpro yeast: 0%; FMDV inh: -8%

Results for CN1/C(=C\C(=S)Nc2ccccc2)C(C)(C)c2ccccc21 ?
HCMV antiviral: -71*; MARV entry inh: inconclusive; HCV inhibitor: inconclusive; Lassa entry inh: -16%[46.1 µM]; SARS PLpro yeast: -17%; FMDV inh: -21%

How did COc1cccc(S(=O)(=O)NCc2ccc(C(=O)Nc3cccc(Cl)c3)cc2)c1 do in these assays?
HCMV antiviral: -12; MARV entry inh: inconclusive; HCV inhibitor: 10µM*; Lassa entry inh: inconclusive; SARS PLpro yeast: -1%; FMDV inh: 25µM*

How did Cn1c(=O)c(=O)n(C)c2cc(S(=O)(=O)Nc3ccc4c(c3)OCCO4)ccc21 do in these assays?
HCMV antiviral: -76*; MARV entry inh: 9%; HCV inhibitor: 13%; Lassa entry inh: -1%; SARS PLpro yeast: -1%; FMDV inh: 40µM*

What do the screens show for `COC(=O)c1ccc(CSc2nnc(-c3c[nH]c4ccccc34)n2-c2ccccc2)cc1`?
HCMV antiviral: -31; MARV entry inh: inconclusive; HCV inhibitor: 22µM*; Lassa entry inh: inconclusive; SARS PLpro yeast: 1%; FMDV inh: -21%

How did O=C(Nc1ccc(N2CCN(C(=O)c3ccco3)CC2)cc1)c1cc(Br)ccc1Cl do in these assays?
HCMV antiviral: -33; MARV entry inh: 10µM*; HCV inhibitor: inconclusive; Lassa entry inh: inconclusive; SARS PLpro yeast: -3%; FMDV inh: inconclusive

How did O=C(NCc1ccco1)c1ccc2c(c1)N(Cc1ccc(F)cc1)C(=O)c1ccccc1S2=O (stereo not given) do in these assays?
HCMV antiviral: 9; MARV entry inh: -5%[46.1 µM]; Lassa entry inh: -7%[46.1 µM]; FMDV inh: -12%

How did COc1ccc(N(Cc2cccs2)C(=O)c2ccc(OC)c(Cl)c2)cc1 do in these assays?
HCMV antiviral: -91*; MARV entry inh: inconclusive; Lassa entry inh: -23%[46.1 µM]; FMDV inh: -5%

What do the screens show for `COCCCNC(=O)c1cc(-c2ccc(OC)cc2)nc2n[nH]c(-c3ccc(Cl)cc3)c12`?
HCMV antiviral: -8; Lassa entry inh: 4%[46.1 µM]; FMDV inh: 0%

Compound activity as filed in PubChem.
